A3A deaminase: human APOBEC3A DNA deaminase inhibition; 0.41% of 330,000 active; inhibition, % at 20 µM; AID 493011; recombinant A3A, FAM/TAMRA ssDNA deamination fluorescence;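 active means at least 40% inhibition at 20 µM here, with at most 30% in a related deaminase screen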;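 further: plate controls were A3A with DMSO for no effect and wells lacking A3A enzyme for full effect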
A3G deaminase: APOBEC3G (human) deaminase inhibition | Q9HC16 | recombinant A3G, ssDNA deamination FAM/TAMRA fluorescence | inhibition, % at 20 µM | 0.28% of 330,000 active;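 active means inhibition of at least 40% at 20 µM, with no more than 30% in the related APOBEC3A deaminase screen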;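 further: plate controls were DMSO wells with A3G for no effect and wells lacking A3G enzyme for full effect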
Target sequence (Q9HC16 whole entry, looked up): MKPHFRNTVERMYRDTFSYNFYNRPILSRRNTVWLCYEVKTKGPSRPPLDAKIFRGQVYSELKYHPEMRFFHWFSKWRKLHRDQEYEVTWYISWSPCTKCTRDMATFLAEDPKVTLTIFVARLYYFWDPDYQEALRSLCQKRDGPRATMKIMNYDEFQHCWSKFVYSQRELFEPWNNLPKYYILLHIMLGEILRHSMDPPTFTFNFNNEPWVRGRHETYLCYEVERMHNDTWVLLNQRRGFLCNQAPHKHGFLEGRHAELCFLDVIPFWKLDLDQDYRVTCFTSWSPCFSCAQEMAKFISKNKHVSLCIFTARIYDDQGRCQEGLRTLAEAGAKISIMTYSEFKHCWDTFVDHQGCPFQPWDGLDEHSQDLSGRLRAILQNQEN
GRK2 inh: human GRK2 inhibition via aptamer displacement; P25098; bead flow cytometry, FAM-aptamer displacement from GRK2; inhibition of aptamer binding, % at 10 µM; 0.59% of 330,000 active; AID 488847;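 active means inhibition of aptamer binding above 40%, roughly 3 SD of noise, on plates passing a quality check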;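 further: median bead fluorescence of bound FAM aptamer so fluorescent compounds give negative values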
VLA-4 inh: inhibition in a human VLA-4 binding assay. P13612. VLA-4 expressing cells, ligand binding flow cytometry. inhibition, % (about 7 µM as worked out from the volumes in the protocol). 0.2% of 330,000 active; in the data active means inhibition above about 50%
APOBEC3A confirm: APOBEC3A (human) deaminase inhibition, confirmed | shares compounds with A3A deaminase | recombinant A3A, ssDNA deaminase UDG fluorescence assay | inhibition, % at 20 µM | 63% of 1,400 active | AID 493151;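 active means inhibition reaching a set limit, 80% of the first screen's cutoff, at 20 µM in any replicate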;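 further: plate controls were DMSO wells with A3A for no effect and wells lacking A3A enzyme for full effect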
UDG ctr A3A: UDG inhibition in APOBEC3A counter-screen. 1,000 tested, under 10 active. UDG counterscreen, FAM/TAMRA uracil oligo fluorescence. inhibition, % at 20 µM. shares compounds with A3A deaminase; call rule not given here
Numbers without * were called inactive; x = not tested or not shown. Shown are actives, neighbours in structure and some others; about 1.4% of the full set was active somewhere.

SMILES | A3A deaminase | A3G deaminase | GRK2 inh | VLA-4 inh | APOBEC3A confirm | UDG ctr A3A
O=C(O)COc1ccc(NC(=O)C(c2ccccc2)c2ccccc2)cc1 | -6 | -5 | 0 | 8 | x | x
CC(CC(=O)Nc1cccc(S(=O)(=O)N2CCCCC2)c1)c1ccccc1 (stereo not drawn) | 40* | 11 | 0 | 0 | 23 | x
COC/C=C/C1=CC2=CC(=O)C(C)(OC(=O)c3cnc4ccccc4n3)C(=O)C2=CO1 (stereo not drawn) | 44* | 23 | 36 | -6 | 39* | x
Cc1cnc(=O)[nH]c1SCC(=O)Nc1nccs1 | -3 | -13 | 0 | -1 | x | x
CN(Cc1ccc(Cl)c(Cl)c1)C(=O)C1=CC=CN2CCS(=O)(=O)N=C12 | 47* | 15 | 0 | -11 | 43* | -2
Cc1occc1C(=O)NNC(=O)C1CCCC1 | -9 | -6 | 2 | -1 | x | x
COc1cccc(-c2ccc(-c3noc(-c4ccccc4F)n3)c(OC)n2)c1 | 2 | -4 | 1 | 8 | x | x
CCOc1ccc(NC(=O)C2CCCN2C(=O)Oc2ccccc2)cc1 (stereo not drawn) | 73* | 20 | 0 | -3 | 78* | -2
CC1=C(C(=O)Nc2ccccc2)C(c2ccncc2)C(C#N)=C(SCC(=O)NC2CC2)N1 (stereo not drawn) | -6 | -11 | 0 | -3 | x | x
Cc1cccc(C(=O)N[C@H](C(=O)OCc2cc(=O)n3c(n2)sc2ccccc23)C(C)C)c1 | 43* | 19 | 1 | 0 | 53* | 3
COc1ccc(CNC(=O)c2ccccc2[N+](=O)[O-])cc1 | 0 | -8 | 4 | 2 | x | x
CC(=O)c1ccc(S(=O)(=O)Nc2cccc(-n3cnnn3)c2)cc1 | 43* | 22 | 34 | 7 | 31 | x
Cc1ccc(S(=O)(=O)N2CCOCCOCCOCCOCCOCC2)cc1 | -2 | -1 | 1 | -42 | x | x
c1cc[n+](CCC[n+]2ccccc2)cc1 | 71* | 26 | 1 | 5 | 88* | 3
Cc1ccc2ncccc2c1NS(=O)(=O)c1ccccc1 | 43* | 27 | 0 | -4 | 13 | x
COc1ccc(NC(=O)CSCC(=O)Nc2cccc(S(=O)(=O)N3CCCCCC3)c2)cc1 | -1 | -4 | 0 | 8 | x | x
CSc1ccccc1NC(=O)CN(C)CC(=O)c1[nH]c(C)c(C(C)=O)c1C | 68* | 19 | 0 | 4 | 50* | -1
Cc1nc(NC(=O)COC(=O)/C=C/c2ccco2)c(Cl)cc1Cl | 19 | 4 | 21 | -5 | x | x
CN(C)CCCNC(=O)N1c2ccccc2C=Cc2ccccc21 | -4 | -2 | 2 | 3 | x | x
CCn1c(C)nc2cc(S(=O)(=O)Nc3ccc(C)cc3)ccc21 | 66* | 17 | 1 | -13 | 55* | 2
COC(=O)C1=C(C)N(CC2CC2)C(=NCCN2CCOCC2)N[C@H]1c1ccccc1 | 71* | 22 | 1 | 11 | 68* | 1
COc1cccc(-c2ccc(-c3noc(-c4cccs4)n3)c(OC)n2)c1 | 68* | 25 | 0 | 10 | 72* | -2
CSC1=NC2C(N1)N(C)C(=O)N2C (stereo not drawn) | 58* | 20 | 4 | -14 | 21 | x
CCC(NC(=O)c1ccc([N+](=O)[O-])cc1[N+](=O)[O-])c1ccccc1 (stereo not drawn) | 1 | -2 | 0 | -6 | x | x
O=[N+]([O-])c1ccc(S(=O)(=O)NCC(c2ccco2)N2CCc3ccccc3C2)cc1 (stereo not drawn) | 77* | -7 | 0 | 10 | -2 | -3
SMILES | A3A deaminase | A3G deaminase | GRK2 inh | VLA-4 inh | APOBEC3A confirm | UDG ctr A3A
CCC[N+]1(CC#CC(O)(c2ccccc2)C2CCCCC2)CCCCC1 (stereo not drawn) | -5 | -8 | 0 | -3 | x | x
c1ccc(Nc2ncnc3sc4c(c23)CCC4)cc1 | -1 | -5 | 0 | 21 | x | x
CC(C)NC(=O)C(C)N1CCN(S(=O)(=O)c2ccc3ccccc3c2)CC1 (stereo not drawn) | 57* | 15 | 1 | 0 | 59* | -1
O=C(NCCc1ccccc1)c1cc2ncc(Br)cn2n1 | 76* | -3 | 7 | -7 | 44* | 4
CC(C)CN(C(=O)CCc1ccccc1Cl)c1c(N)n(Cc2ccccc2)c(=O)[nH]c1=O | 4 | -9 | 1 | -8 | x | x
CCC(=O)Nc1cc(C(=O)O)ccc1S(=O)(=O)c1ccc(C)cc1 | 47* | 10 | 0 | 22 | 52* | 0
CCOC(=O)C1=C(c2ccccc2)N=c2s/c(=C\c3ccco3)c(=O)n2C1c1cccs1 (stereo not drawn) | 42* | 13 | 14 | -17 | 19* | -3

From PubChem
